Compound activity from PubChem.
Shown are actives, neighbours in structure and some others; about 19% of the full set was active somewhere.
HT1080 IDH1KD tx = toxicity to HT-1080 IDH1 knockdown cells (counter line). HT-1080 IDH1 knockdown viability, ATP luminescence, 48 h. Potency, µM (doses to about 46.1 µM), for the others: at the top dose activity, negative = toxicity, hits mostly cytotoxic. 360,000 compounds, 2% hits;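 also: potency is read from the fitted curve at half-maximal effect; 0% = DMSO wells and -100% = cell-free medium wells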
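CellTiter-Glo luminescence after 48 h compound exposure at 37 degrees C of IDH1-knockdown HT-1080 cells in 5% FBS RPMI. %Activity scaled between DMSO wells and cell-free media wells, with curves fitted and assigned curve classes.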
DT40 TDP1 CPT = growth inhibition of DT40 Tdp1-/-;hTDP1 cells with camptothecin (screen for TDP1 inhibitors). Potency, µM (highest dose often 46.2 µM), without a hit: at the highest dose activity change, negative = growth inhibition, actives largely listed as inhibitors. chicken DT40 Tdp1-/-;hTDP1 cells + 20 nM CPT, ATP luminescence, 48 h. 420,000 compounds, 12% hits. AID 686979; also: potency is read from the fitted curve at half-maximal effect; nearly all actives have a fitted effect of over 55% in size
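Cell growth measured by CellTiter-Glo luminescence after a minimum 48 h, 37 C compound exposure with 20 nM CPT in Tdp1-knockout DT40 cells stably expressing hTDP1, seeded 400/well; qHTS titration format.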
IL1B secr inh = blocks inflammasome-driven IL-1 beta release; THP-1 LPS/ATP IL-1B secretion, AlphaLISA, 16 h; active compounds read low; activity change, % at 57.5 µM; 360,000 compounds, 4.7% hits; AID 743279; in the data active = activity change below about -50%; inconclusive = mostly about -30% to -49%
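Secreted IL-1B measured by AlphaLISA bead assay after 16 h compound exposure of THP-1 cells; compounds (final up to 57.5 uM) added 1 h before LPS (250 ng/mL) and ATP (1.25 mM) stimulation; lower signal means less secretion.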
DT40 TDP1 no CPT = qHTS for Inhibitors of human tyrosyl-DNA phosphodiesterase 1 (TDP1): qHTS in cells in absence of CPT; DT40 Tdp1-/- hTDP1 cells, no CPT, ATP luminescence, 48 h; Potency, µM (doses to about 46.2 µM), inactives show at the highest dose activity change, negative = growth inhibition, most hits filed as inhibitors; 420,000 compounds, 15% hits; also: potency is read from the fitted curve at half-maximal effect; nearly all actives have a fitted effect of over 55% in size
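No-CPT arm: Tdp1-/-;hTDP1 DT40 cells (400/well) plus compounds, incubated ≥48 hr at 37 °C. Readout CellTiter-Glo luminescence.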
HT1080NT lethal = kills 2HG-producing HT-1080-NT fibrosarcoma cells; 360,000 compounds, 1.6% hits; Potency, µM (top dose mostly 46.1 µM), without a hit: top-dose activity, negative = less viability, actives largely listed as cytotoxic; HT-1080-NT fibrosarcoma viability, CellTiter-Glo ATP luminescence, 48 h;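 also: NT is the 2HG producing partner of a matched IDH1 knockdown line; potency is read from the fitted curve at half-maximal effect; 0% = DMSO-treated cells and -100% = media-only wells without cells; nearly all actives have a fitted effect of over 55% in size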
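HT-1080-NT fibrosarcoma cells (2HG-overproducing), 750 cells/well in RPMI with 5% FBS, dosed after 2 h and incubated 48 h at 37C. CellTiter-Glo luminescence normalized to DMSO and no-cell wells; concentration-response curves fitted and classed.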
* hit, by the source's call; ? = inconclusive; . = not tested or not shown; ! = not active in a repeat; [ ] = dose if it differs, or a comment. Unless noted, calls follow the shape of the dose curve; as a rule, active = well fitted curve in the direction sought with a large enough effect; inconclusive = small, poorly fitted or top-dose-only effect, or another doubt; inactive = no such curve, though single readings can be large; an effect the other way counts as inactive or inconclusive. Unless noted, % is scaled to controls: 0 for no effect and ±100 for the full control effect.

SMILES	HT1080 IDH1KD tx	DT40 TDP1 CPT	IL1B secr inh	DT40 TDP1 no CPT	HT1080NT lethal
N#CCCN1CCN(C(=S)c2ccc(-c3ccc(Cl)cc3)o2)CC1	0%	?	-13	?	-2%
C(=C\c1ccnc2ccccc12)/c1ccc(N(Cc2ccccc2)Cc2ccccc2)cc1	.	13µM*	.	13µM*	.
CC(=O)Nc1c(-c2ccccc2)nc2ncccn12	7%	9%	11	-6%	0%
CCN(CC)S(=O)(=O)c1ccc(Cl)c(C(=O)Nc2cc(C)nn2-c2ccccc2)c1	-11%	18µM*	-18	?	-4%
COc1ccc(-c2cn3c(n2)sc2cc(C(=O)Nc4c(C)cccc4C)ccc23)cc1	.	13µM*	.	9.2µM*	.
CSCCC(NC(=O)c1ccco1)C(=O)N1CCCC(C(F)(F)F)C1 (stereo unspecified)	-4%	-7%	3	?	-1%
COc1ccc(C(=O)Nn2c(SCC(=O)NC3CCCCC3)nc3ccccc3c2=O)cc1	-21%	2%	?	-15%	?
O=C(O)c1cc(NC(=O)c2cccc(C(=O)Nc3cc(C(=O)O)cc(C(=O)O)c3)c2)cc(C(=O)O)c1	12%	-3%	0	4%	-17%
Cc1ccc(NC(=O)c2ccccc2N2C(=O)C3C4C=CC(C5CC45)C3C2=O)cc1C (stereo unspecified)	-9%	21µM*	-13	?	-4%
O=C(/C(=C/c1ccncc1)n1ccnc1)c1ccc(Cl)cc1Cl	-1%	16µM*	-10	13µM*	-3%
O=C(N=C1SC2CS(=O)(=O)CC2N1c1ccc(Br)cc1)C1CCCO1 (stereo unspecified)	19%	-6%	0	39%	10%
COc1ccc(CNC(=O)CCS(=O)(=O)c2ccc3c(c2)CC(C)N3C(=O)C2CC2)cc1 (stereo unspecified)	?	15µM*	-14	3.7µM*	-14%
Cc1ccc(NC(=O)c2ccc(=O)[nH]n2)cc1S(=O)(=O)Nc1ccc(SC(F)F)cc1	-25%	15µM*	7	18µM*	-24%
CC1(C)Cc2c(cnn2-c2ccc(F)cc2)C(NC(=O)CCC(F)(F)F)C1 (stereo unspecified)	0%	-18%	-13	-16%	-2%
CCOCC(=O)Nc1nc2ccc(OCC)cc2s1	-13%	?	-14	?	-6%
C[C@@H]1CN([C@@H](C)CO)S(=O)(=O)c2ccc(Br)cc2O[C@H]1CN(C)Cc1ccccn1	-8%	15µM*	10	23µM*	-9%
CN(C)c1ncc(S(=O)(=O)c2ccccc2)c(=O)[nH]1	4%	-15%	11	-4%	3%
Cn1nc(C(=O)Nc2ccc3c(c2)OCCO3)cc1C(=O)O	-1%	-21%	4	?	-18%
O=C(NCc1ccco1)c1cccc2c1C(=O)c1ccc(N3CCC(Cc4ccccc4)CC3)cc1S2(=O)=O	-2%	13µM*	33	13µM*	0%
Cc1[nH]c(-c2ccc3c(c2)OCO3)nc1C(=O)O	?	10µM*	-17	18µM*	?
COCCNC(=O)CSc1nnc(-c2ccc(C)cc2)c(-c2ccc(C)cc2)n1	-12%	26µM*	-26	?	-7%
O=C(NNC(=O)c1cc([N+](=O)[O-])ccc1Cl)c1cccnc1	-8%	-1%	17	18%	-1%
COC(=O)c1c(C)oc2ccc(N(C(=O)c3ccncc3)S(=O)(=O)c3ccc(Br)cc3)cc12	.	8.2µM*	.	3.7µM*	.
COc1cc(/C=C2\SC(=N)N(c3ccc(F)cc3)C2=O)ccc1O	?	26µM*	2	23µM*	?
COCCCNCCOCCOc1ccc(Cl)cc1C(C)(C)C	?	16µM*	-14	10µM*	-28%
SMILES	HT1080 IDH1KD tx	DT40 TDP1 CPT	IL1B secr inh	DT40 TDP1 no CPT	HT1080NT lethal
COc1ccc(Cn2c(CCC(=O)Nc3ccc(C)c(C)c3)nc3cccnc32)cc1	-23%	13µM*!	?	21µM*	-18%
CN1C(=O)C2(C(C#N)=C(N)Oc3n[nH]c(-c4ccc(Cl)cc4)c32)c2ccccc21 (stereo unspecified)	-3%	-18%	-24	-24%	-18%
CCOC(=O)c1cc(-c2ccc(F)cc2)n(CCC(=O)NC2CCCCC2)c1C	.	15µM*	.	15µM*	.
O=C(c1cc(C(F)(F)F)cc(C(F)(F)F)c1)N1CCC[C@@]2(CCN(Cc3ccncc3)C2)C1	.	-13%	.	?	.
Cc1ccc(SCc2cc(=O)[nH]c(/N=C(\N)Nc3ccc(C)c(C)c3)n2)cc1	-11%	?	9	?	15%
COc1ccc(Nc2nc(N)c(C(=O)c3ccc(OC)cc3)s2)cc1	?	1.6µM*	-74*	1.6µM*	?
CC1=C(C(=O)Nc2cc(C)cc(C)c2)C2(CCCCC2)OC1=O	.	?	.	-24%	.
O=C(CCN1C(=O)[C@@H]2Cc3ccccc3CN2C1=O)N[C@H](C(=O)O)c1ccccc1	4%	4%	-5	6%	1%
COc1ccc(NC(=O)Cn2cnc3ccc(S(=O)(=O)N4CCC(C)CC4)cc3c2=O)c(OC)c1	.	?	.	-21%	.
CC1CCCCN1S(=O)(=O)c1cnc(Cl)c(Br)c1 (stereo unspecified)	-1%	?	-94*	?	3%
Cc1cc(Br)cn2c(Cc3ccsc3)c(-c3ccc(Cl)cc3)nc12	?	15µM*	89	18µM*	?
O=C(COC(=O)c1cccs1)NCc1ccco1	-1%	-19%	2	-1%	-1%
CCOc1ccc(S(=O)(=O)Nc2nc3ccccc3nc2-n2ccc(=NC(=O)c3ccccc3C)cc2)cc1	-10%	4%	?	-1%	-7%
N#C/C(=C\c1ccncc1)c1nc2ccccc2c(=O)[nH]1	-7%	-5%	47	-11%	-1%
CCN1CCN(CCCNC(=O)c2ccc3nc(Cc4ccccc4)oc3c2)CC1	.	9%	.	22%	.
C/C(=N\NC(=O)c1cccc(S(=O)(=O)N2CCOCC2)c1)c1ccc(OC(F)F)cc1	-14%	-13%	-7	-20%	-12%
CCc1cccc(NC(=O)C2CCCN(c3ncnc4c3nc3n4CCCCC3)C2)c1 (stereo unspecified)	?	?	-54*	?	-5%
Cc1ccc(-c2nc(N3CCN(C)CC3)c3ccccc3n2)cc1	-5%	?	?	?	-29%
COc1ccc(C2CC(c3ccccc3)=NN2C(=O)CN2CCN(Cc3ccccc3)CC2)cc1 (stereo unspecified)	5%	?	-66*	26µM*	10%
CSc1cccc(N2CC(C(=O)Nc3cccc(S(=O)(=O)N4CCCC4)c3)CC2=O)c1 (stereo unspecified)	-9%	21µM*	6	15µM*	0%
COc1ccc(S(=O)(=O)N(C)CC(=O)NCc2cccnc2)cc1C	11%	-21%	-2	-6%	15%
